From PubChem
Most compounds without a hit are left out; they make up all but 2.8% or so of the library.
POLK inh: qHTS for Inhibitors of Polymerase Kappa; Potency, µM (highest dose often 107 µM), actives largely listed as inhibitors; 400,000 compounds, 0.53% hits; purified Pol kappa, fluorescent DNA synthesis assay, 10 min; AID 588579, 2011; DNA polymerase kappa (Homo sapiens), Q9UBT6
Target sequence (Q9UBT6 whole entry, looked up): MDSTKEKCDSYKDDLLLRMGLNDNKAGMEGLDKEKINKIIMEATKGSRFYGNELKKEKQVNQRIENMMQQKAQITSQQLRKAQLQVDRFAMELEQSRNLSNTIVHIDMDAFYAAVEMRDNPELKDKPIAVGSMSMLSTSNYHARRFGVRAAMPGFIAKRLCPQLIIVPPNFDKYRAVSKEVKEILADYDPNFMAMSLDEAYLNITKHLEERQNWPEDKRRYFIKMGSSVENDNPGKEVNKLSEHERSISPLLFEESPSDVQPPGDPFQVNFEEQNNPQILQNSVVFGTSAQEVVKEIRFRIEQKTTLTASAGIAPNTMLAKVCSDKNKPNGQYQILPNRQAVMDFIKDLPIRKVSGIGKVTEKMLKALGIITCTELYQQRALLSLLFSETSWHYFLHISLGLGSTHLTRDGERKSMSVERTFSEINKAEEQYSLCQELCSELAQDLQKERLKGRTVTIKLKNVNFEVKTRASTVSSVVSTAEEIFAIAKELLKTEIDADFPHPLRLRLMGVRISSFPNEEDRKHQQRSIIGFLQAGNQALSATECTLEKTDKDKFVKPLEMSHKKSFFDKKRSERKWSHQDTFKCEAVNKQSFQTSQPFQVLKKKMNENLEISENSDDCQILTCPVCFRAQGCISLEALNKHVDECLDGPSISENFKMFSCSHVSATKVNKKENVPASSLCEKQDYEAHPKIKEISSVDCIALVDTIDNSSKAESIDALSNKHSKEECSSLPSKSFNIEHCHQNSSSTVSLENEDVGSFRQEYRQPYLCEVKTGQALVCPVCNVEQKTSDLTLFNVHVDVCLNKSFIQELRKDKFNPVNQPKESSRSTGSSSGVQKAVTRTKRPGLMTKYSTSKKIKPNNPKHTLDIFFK
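Enzyme at 10 nM met test compounds for 15 min at room temperature. Substrate addition (50 nM final) began the reaction, which was monitored by fluorescence at 0 and 10 min.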
POLI inh: qHTS for Inhibitors of Polymerase Iota | Pol iota fluorescent replication assay, 10 min | AID 588590, 2011 | Potency, µM (titrated, usually from 115 µM), actives largely listed as inhibitors | 390,000 compounds, 1% hits | DNA polymerase iota (Homo sapiens), Q9UNA4
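Pol iota at 10 nM preincubated 15 min with compounds at room temperature; reaction started with fluorescent substrate, 50 nM final. Fluorescence read kinetically at 0 and 10 min; buffer-only wells as negative control.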
POLH inh: qHTS for Inhibitors of Polymerase Eta; recombinant Pol eta, fluorescent DNA replication assay; DNA polymerase eta (Homo sapiens), Q9Y253; AID 588591, 2011; 390,000 compounds, 1.2% hits; Potency, µM (series often up to 114 µM), usual class: inhibitors
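Pol eta at 10 nM preincubated with compounds 15 min at room temperature; reaction started with fluorescent substrate (50 nM final) and read kinetically at 0 and 10 min.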
Pol beta inh: qHTS Assay for Inhibitors of DNA Polymerase Beta | P06746 | AID 485314, 2010 | 340,000 compounds, 1.3% hits | Potency, µM (series often up to 114 µM), usual class: inhibitors | Pol beta primer extension/strand displacement, fluorescence kinetic
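Enzyme-only controls used 10 nM Pol beta; buffer lacking enzyme served as negative control. Compound preincubated 15 min, then 50 nM substrate added; 0 and 10 min reads at room temperature.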
WRN inhibitor: qHTS for Inhibitors of WRN Helicase; Potency, µM (highest dose often 114 µM), hits mostly inhibitors; WRN helicase unwinding, fluorescent forked duplex, kinetic; AID 651768, 2012; 360,000 compounds, 0.46% hits; note: nearly all actives have a fitted effect of over 55% in size
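WRN at 20 nM final was preincubated with compound for 15 min at room temperature; reaction started with 100 nM forked duplex oligonucleotide carrying fluorophore and quencher plus 2 mM ATP (final). Unwinding followed kinetically by red fluorescence (ex 525/em 598 nm).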
PI5P4Ka inh: qHTS for Inhibitors of phosphatidylinositol 5-phosphate 4-kinase (PI5P4K); 330,000 compounds, 1.2% hits; AID 652105, 2013; PI5P4Kalpha enzyme, ADP-Glo luminescence, 60 min; active compounds read low; max response, %; active = max response of -50% or lower; inconclusive = between -30% and -50%; inactive = -30% or higher; note: value at the top dose of about 77 µM
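Luminescence from ADP-Glo served as readout of PI5P4Kalpha activity in a qHTS format. Reaction: enzyme, substrate, compound, ATP at 5 microM final, 60 min at RT.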
Each line names hits and unclear results; the compound was inactive in the other large screens. Unless noted, calls come from the whole dose curve; as a rule, active = well fitted curve in the direction sought with a large enough effect; inconclusive = small, poorly fitted or top-dose-only effect, or another doubt; inactive = no such curve, though single readings can be large; an effect the other way counts as inactive or inconclusive.

Nc1nc2ccc([N+](=O)[O-])c(N)c2s1	PI5P4Ka inh -57.8
CN(C)c1ccc(C=c2c3ccccc3n3c2c2ccccc2[n+]3C)cc1	POLI inh inconclusive, POLH inh inconclusive, WRN inhibitor 10µM, PI5P4Ka inh -75 (no result: Pol beta inh)
COc1cccc2cc(-c3nc4sc5c(c4c(=O)[nH]3)CCC(C(C)(C)C)C5)c(=O)oc12 (centres undefined)	none (no result: WRN inhibitor, PI5P4Ka inh)
N#C/C(=C/c1ccc(-c2cccc([N+](=O)[O-])c2)o1)C(=O)Nc1nc(-c2cccs2)cs1	POLI inh inconclusive, PI5P4Ka inh -62 (no result: Pol beta inh)
O=C(CCC1N=C2c3ccccc3N=C(SCc3ccccc3F)N2C1=O)NC1CCCCC1 (centres undefined)	none (no result: WRN inhibitor, PI5P4Ka inh)
C=C1c2cccc(O)c2C(=O)C2C(=O)[C@]3(O)C(=O)C(C(N)=O)C(=O)[C@@H](N(C)C)[C@@H]3[C@@H](O)[C@H]12 (some centres undefined)	POLK inh inconclusive, POLI inh 1.26µM, POLH inh inconclusive, WRN inhibitor inconclusive, PI5P4Ka inh -71.2 (no result: Pol beta inh)
Cc1ccc(NC(=O)C2CCN(S(=O)(=O)c3ccccc3)CC2)cc1	none
O=C(COc1ccccc1Cl)Nc1ccc(Cl)c(-c2nc3ccccc3o2)c1	none (no result: WRN inhibitor, PI5P4Ka inh)
Cc1nc2oc3c(NCc4ccccc4)ncnc3c2c2c1COC(C)(C)C2	POLH inh 14.1µM
COC(=O)CCCC1=CC2=CC(=O)C(C)(OC(=O)c3cccs3)C(=O)C2=CN1CCc1c[nH]c2ccccc12 (centres undefined)	POLK inh inconclusive, POLI inh 50µM
Cc1cccc(NC(=O)CSc2ccc(-c3ccccn3)nn2)c1C	none
COc1ccccc1NCC(=O)c1ccc(Cl)cc1	POLH inh inconclusive, Pol beta inh 89.1µM
N#C/C(=C\c1ccc(-c2cccc([N+](=O)[O-])c2)o1)C(=O)N1CCOCC1	none
CCOc1ccc2ccccc2c1/C=N/NC(=O)c1cc(C)[nH]n1	none
CCC(C)n1c(NC(=O)c2ccccc2)c(C#N)c2nc3ccccc3nc21 (centres undefined)	POLK inh inconclusive, POLI inh 3.16µM, POLH inh 50.1µM, Pol beta inh 39.8µM
CC[n+]1c(/C=C2\Sc3ccccc3N2C)ccc2cccc(C)c21	POLI inh inconclusive, POLH inh inconclusive, Pol beta inh 28µM, WRN inhibitor 50µM
CCCCC1=CC2=CC(=O)C(C)(OC(=O)CC)C(=O)C2=CN1CCc1c[nH]c2ccccc12 (centres undefined)	none
O=c1c(/C=C(\O)c2ccccc2)nc2ccccc2n1-c1ccccc1	WRN inhibitor 56.2µM
Cc1cc(OCC(=O)Nc2cc(-c3nc4ncccc4o3)ccc2C)ccc1Cl	POLH inh 79µM (no result: WRN inhibitor, PI5P4Ka inh)
CC1CC(C)CN(C(=O)COC(=O)c2ccc([N+](=O)[O-])o2)C1 (centres undefined)	POLI inh inconclusive, POLH inh 89.1µM (no result: Pol beta inh)
COc1ccccc1C1CC(c2ccc(NS(C)(=O)=O)cc2)=NN1C(=O)c1ccccc1 (centres undefined)	none
CCCCc1ccc(NC(=O)COc2cccc3c(=O)n(C)ccc23)cc1	Pol beta inh inconclusive (no result: WRN inhibitor, PI5P4Ka inh)
COc1ccc2[nH]c3nc(SCC(=O)Nc4cccc(NC(C)=O)c4)nnc3c2c1	POLI inh inconclusive, Pol beta inh 35µM
CCOC(=O)c1c(/N=C/c2cccc([N+](=O)[O-])c2O)sc(C)c1C	POLI inh inconclusive, PI5P4Ka inh -69
Cc1cc(C(=O)O)c2c(=O)n(C)c(=O)n(C)c2n1	none (no result: WRN inhibitor, PI5P4Ka inh)
Nc1cc([N+](=O)[O-])ccc1Nc1ccc(O)cc1	PI5P4Ka inh -57
C#CCOCCOCCOCCNc1nc(N2CCN(C(=O)Cn3cc(CC(C)O)nn3)CC2)nc(N2CCN(C(=O)[C@H](C)n3cc(CCCN=C(N)N)nn3)CC2)n1 (some centres undefined)	POLI inh inconclusive, PI5P4Ka inh -80
COc1ccc(Cn2c3nc4ccccc4nc3c3c(=O)n(Cc4ccco4)cnc32)cc1	Pol beta inh 35µM (no result: POLK inh, POLI inh, POLH inh, WRN inhibitor, PI5P4Ka inh)
O=c1[nH]n2c(=O)c3c([nH]c2c1N=Nc1cccc(C(F)(F)F)c1)CCCC3	POLH inh inconclusive, Pol beta inh 18µM
COC(=O)CCCC1=CC2=CC(=O)C(C)(OC(=O)c3cccs3)C(=O)C2=CN1Cc1ccc2c(c1)OCO2 (centres undefined)	POLI inh 32µM, POLH inh inconclusive, Pol beta inh 50µM, PI5P4Ka inh inconclusive
Oc1c(Br)cc(Br)cc1/C=N/Nc1ccc(Cl)nn1	none
Cc1nn(-c2cccc(C(F)(F)F)c2)c(Cl)c1/C=N/Nc1cccc(C(=O)O)c1	Pol beta inh 56.2µM
CCCN1C(=O)C(NC(C)=O)c2ccccc21 (centres undefined)	none (no result: PI5P4Ka inh)
Cc1ccc2cc(C3CC(c4ccco4)=NN3C(=O)CCCC(=O)O)c(Cl)nc2c1 (centres undefined)	none
Cn1ccc(=S)c2ccccc21	WRN inhibitor inconclusive, PI5P4Ka inh -73
CC1CCN(C2=C(NS(=O)(=O)c3ccccc3)C(=O)c3ccccc3C2=O)CC1	POLI inh inconclusive, Pol beta inh inconclusive
N#CC1=C2SCN(Cc3ccccc3)CN2C(=O)CC1c1ccc2c(c1)OCO2 (centres undefined)	Pol beta inh 45µM, PI5P4Ka inh -58
CC1(C(=O)NC2CCCCC2)Cc2ccccc2C(=O)N1Cc1ccccc1Cl (centres undefined)	none (no result: POLH inh, WRN inhibitor, PI5P4Ka inh)
COc1ccc(N=Cc2oc3ccc4ccccc4c3c2O)cc1	POLI inh inconclusive, Pol beta inh 11µM
O=C(Nc1ccc2c(c1)nc1n2CCSC1)c1ccco1	POLI inh 32µM, POLH inh inconclusive, Pol beta inh 11µM, PI5P4Ka inh inconclusive
COc1ccc(-n2c(=O)c3c4c(sc3n(Cc3cc(=O)n5c(C)cccc5n3)c2=O)CCC4)c(OC)c1	POLI inh 79µM, POLH inh inconclusive (no result: WRN inhibitor, PI5P4Ka inh)
Cc1ccc(Cn2c(C3CCCN3c3nc(-c4cc(Cl)c(N)c(Cl)c4)cs3)nc3cc(C(=O)NCCCO)ccc32)cc1 (centres undefined)	POLI inh 44.7µM (no result: Pol beta inh)
CCOCc1nnc(NC(=O)c2cc(OC)c(OC)c(OC)c2)s1	none
Cc1ccc(C(=O)N2CCN(CCc3ccncc3)CC2)cc1	none (no result: WRN inhibitor, PI5P4Ka inh)
O=C(NNC(=S)Nc1ccc(C(=O)O)c(O)c1)c1ccncc1	PI5P4Ka inh -85 (no result: Pol beta inh)
O=C(Nc1cccc([N+](=O)[O-])c1)c1ccc2nc(N3C(=O)CCC3=O)sc2c1	WRN inhibitor 45µM, PI5P4Ka inh inconclusive
Cc1cc(/C=C/c2c(C)cnc3ccccc23)ccc1N(C)C	POLI inh inconclusive (no result: POLH inh, Pol beta inh, WRN inhibitor, PI5P4Ka inh)
Cc1cccc(CCNC(=O)c2cccc3c2C(=O)N(C2CCCCC2)C3)c1	POLH inh inconclusive, Pol beta inh 11.2µM
Cc1noc(/C=C/c2ccccc2F)c1S(=O)(=O)N1CCC(C(=O)Nc2ccc(C#N)cc2)CC1	none (no result: WRN inhibitor, PI5P4Ka inh)
CCc1ccccc1NC(=O)CN1C(=O)COc2ccc(S(=O)(=O)Nc3ccccc3)cc21	none (no result: WRN inhibitor, PI5P4Ka inh)
NC1=NC(S)C2N=CN=C2N1 (centres undefined)	none (no result: POLI inh, POLH inh, Pol beta inh, WRN inhibitor, PI5P4Ka inh)
O=C(CSc1nnc2ccccn12)NC(=O)c1ccccc1Cl	POLK inh inconclusive, POLI inh 28µM, POLH inh 40µM, PI5P4Ka inh inconclusive (no result: Pol beta inh)
Cc1ccc(CNC(=O)COc2ccc(C)nc2[N+](=O)[O-])cc1	none
